{"source": "ChEMBL document CHEMBL3988442", "about": "“University of Dundee, Small-Polar-MMV Screening Library” (2021)", "note": "About 13,000 (27%) of roughly 48,000 compounds showed an effect of 50% or more. The list shows a part of the results."}
{"system": "Wolbachia pipientis", "assay": "Anti-Wolbachia Cell-Based Screen", "type": "functional", "design": "scale not given: in the data most compounds retested in dose-response had high values", "settings": "5 µM", "units": {"Percent Effect": "%"}}
{"smiles": "NC(=O)C(NC(=O)c1ccc(NC2CC2)nc1)c1ccccc1", "note": "(stereo not given)", "Percent Effect": 15.13}
{"smiles": "CN(C)C(=O)COc1ccccc1CN1CCOC2(CCCC2)C1", "Percent Effect": 35.78}
{"smiles": "O=S(=O)(C1CC1)N1CCC2(COCc3cnc(-c4cccnc4)nc32)C1", "note": "(stereo not given)", "Percent Effect": 112.6}
{"smiles": "Br.Cc1ccc(OCCCSC2=NCCN2)cc1", "Percent Effect": 5.255}
{"smiles": "COc1ccc2c(c1)CC(NCc1cccc(NC(C)=O)c1)CC2", "note": "(stereo not given)", "Percent Effect": 5.004}
{"smiles": "Cc1cccc(CN2CC3(CCN(C(N)=O)CC3)OCC2=O)n1", "Percent Effect": 101.1}
{"smiles": "COc1ccc(CNC(=O)NC2CCN(CC(F)F)CC2)cc1C", "Percent Effect": 8.282}
{"smiles": "CCSC1=Nc2c(cnn2-c2ccc(Cl)cc2)C2=NCCCN12", "Percent Effect": 119}
{"smiles": "Cc1cnn(CC2CCCCN2Cc2nc(-c3ccoc3)no2)c1", "note": "(stereo not given)", "Percent Effect": 6.468}
{"smiles": "CCc1ncc(-c2nccn2-c2cccc(CC(=O)O)c2)cn1", "Percent Effect": -3.277}
{"smiles": "CC(C)(C)c1nnc2n1C(C(=O)N1CCN(c3ncccn3)CC1)CC2", "note": "(stereo not given)", "Percent Effect": 115.5}
{"smiles": "Cc1cc(C)cc(OCCN(C)Cc2cscn2)c1", "Percent Effect": -4.131}
{"smiles": "CCOCc1ccccc1NC(=O)NC1CCN(C2CCCC2)C1", "note": "(stereo not given)", "Percent Effect": -8.399}
{"smiles": "CCC(CO)N(Cc1ccccn1)C(=O)c1ccc(=O)[nH]c1", "note": "(stereo not given)", "Percent Effect": 7.999}
{"smiles": "Cl.c1cc(NCc2ccncc2)nc(C2CCCN2)c1", "note": "(stereo not given)", "Percent Effect": 109.1}
{"smiles": "CC1(C)[C@H]2CC=C(CN3CCCn4nc(C(=O)NCCO)cc4C3)[C@@H]1C2", "Percent Effect": 10.58}
{"smiles": "Cc1cc(C)n(C2CN(C(=O)c3cn4ccsc4n3)C2)n1", "Percent Effect": -20.57}
{"smiles": "COCCN1CCC2(CC1)CC(c1ccccc1)C(=O)N2C", "note": "(stereo not given)", "Percent Effect": -11.58}
{"smiles": "CCCN1CCN(C(=O)C(C)n2cc(Br)cn2)CC1", "note": "(stereo not given)", "Percent Effect": 6.17}
{"smiles": "CN(C(=O)Cc1ccc2c(c1)OCCO2)C1CCCCC1", "Percent Effect": -4.303}
{"smiles": "O=C(CCC(=O)N1CCNC(=O)C1c1cccc(F)c1)NC1CCCC1", "note": "(stereo not given)", "Percent Effect": -14.56}
{"smiles": "Cc1nc(CCN)cc(N2CCCN(C(=O)c3ccco3)CC2)n1", "Percent Effect": -5.504}
{"smiles": "Cc1cc(C)n(CC2CCCN2CCC(=O)Nc2cc(C)on2)n1", "note": "(stereo not given)", "Percent Effect": 109.3}
{"smiles": "Cc1ccc2nc(CSCC(=O)Nc3nnc(C(C)C)s3)cc(=O)n2c1", "Percent Effect": 91.49}
{"smiles": "CCOCc1cccc(NCc2c[nH]nc2-c2cccnc2)c1", "Percent Effect": -7.599}
{"smiles": "CN(C)C(=O)c1nc(CN2CC(c3ccccc3)CC2=O)no1", "note": "(stereo not given)", "Percent Effect": 7.307}
{"smiles": "CCC(C)NS(=O)(=O)c1ccc(/C=C\\c2onc(C)c2NC(C)=O)cc1", "note": "(stereo not given)", "Percent Effect": 102.8}
{"smiles": "O=C1CCCCN1CSc1nnnn1-c1ccc(Cl)cc1", "Percent Effect": -1.778}
{"smiles": "CCN(CC)C(=O)[C@@H]1C[C@H](n2cc(-c3ccccn3)nn2)CN1", "Percent Effect": -5.115}
{"smiles": "COc1cc(CN(C)C(=O)NCCNC(=O)C2CC2)ccc1SC", "Percent Effect": 6.493}
{"smiles": "CS(=O)(=O)N[C@H]1CN(C(=O)CCc2ccco2)C[C@@H]1C1CC1", "Percent Effect": -12.24}
{"smiles": "CCc1nnc2n1CC(CNc1cnc3ccccc3n1)CC2", "note": "(stereo not given)", "Percent Effect": -8.213}
{"smiles": "c1cc(-c2ccc3c(c2)CCC32CCNCC2)ccn1", "Percent Effect": -7.075}
{"smiles": "CC(C)n1nc(CNc2ncccn2)c2c1CN(C)CC2.O=C(O)C(F)(F)F.O=C(O)C(F)(F)F.O=C(O)C(F)(F)F", "Percent Effect": -10.41}
{"smiles": "Cc1ccc(S(=O)(=O)NCCNC(=O)c2ccoc2)cc1C", "Percent Effect": 3.538}
{"smiles": "COCCN1CCC2(C1)c1ccccc1S(=O)(=O)N2C.O=C(O)C(F)(F)F", "note": "(stereo not given)", "Percent Effect": 90.85}
{"smiles": "COC(=O)c1cnc2c(c(C)nn2C)c1OC", "Percent Effect": 97.33}
{"smiles": "CS(=O)(=O)NCc1cc2n(n1)CCCN(Cc1ccc(Cl)s1)C2", "Percent Effect": 7.385}
{"smiles": "Cc1nnc2n1CCN(C(=O)CN(C)Cc1ccccc1)C2", "Percent Effect": 125}
{"smiles": "CN(C)S(=O)(=O)c1cccc(NC(=O)Cc2ccon2)c1", "Percent Effect": -6.04}
{"smiles": "CC(C)c1ccc(-c2nonc2N)cc1", "Percent Effect": 135.4}
{"smiles": "Cc1nc(-c2nnc(SCC(=O)O)n2C(C)c2ccccc2)co1", "note": "(stereo not given)", "Percent Effect": -6.545}
{"smiles": "CCN(CC)C(=O)C1CCC(=O)N(CCc2cccc(F)c2)C1", "note": "(stereo not given)", "Percent Effect": 5.387}
{"smiles": "COC(=O)c1cccn1C1CCN(CCN2C(=O)CCC2=O)CC1", "Percent Effect": 85.14}
{"smiles": "Cc1nc[nH]c1CN1CCn2nc(CN3CC[C@H](F)C3)cc2C1", "Percent Effect": -2.245}
{"smiles": "CC(C)NC(=O)N1CCN2C(=O)OC[C@H]2C1", "Percent Effect": -2.318}
{"smiles": "CCOCC(=O)Nc1nccn1Cc1ccc(Br)cc1", "Percent Effect": -3.698}
{"smiles": "COCCC(=O)N1CCCC1c1csc(Nc2ccccn2)n1", "note": "(stereo not given)", "Percent Effect": 105.2}
{"smiles": "CCn1cnnc1CCNCc1c[nH]nc1-c1ccc(F)cc1", "Percent Effect": -1.595}
{"smiles": "COc1ccc(C(CN2CCN(C)CC2)Nc2ncccn2)cc1", "note": "(stereo not given)", "Percent Effect": -1.255}
{"smiles": "Cc1ccc(C(=O)Cc2c(Cl)nc3n(C)c(=O)n(C)c(=O)n23)cc1", "Percent Effect": 91.64}
{"smiles": "Cc1nc(C)n(CC2CCCN2c2ncnc3sccc23)n1", "note": "(stereo not given)", "Percent Effect": 103.4}
{"smiles": "Cc1cccc(=O)n1CCC(=O)N(C)Cc1cccc2ncccc12", "Percent Effect": -4.376}
{"smiles": "CCN1CCCN(S(=O)(=O)c2cc3ccccc3o2)CC1", "Percent Effect": -2.661}
{"smiles": "Cc1cc(C(C)NC(=O)c2ccc(O)nc2)c(C)o1", "note": "(stereo not given)", "Percent Effect": 2.609}
{"smiles": "Cc1cc(NC(=O)C(C)N2CCN(c3nc(C)ns3)CC2)on1", "note": "(stereo not given)", "Percent Effect": 15.5}
{"smiles": "Cc1cccc(CO[C@H]2CO[C@@]3(CCN(S(=O)(=O)N(C)C)C3)C2)n1", "Percent Effect": -27.75}
{"smiles": "CN(CCc1cn[nH]c1)Cc1nc(Cc2cccc(F)c2)no1", "Percent Effect": -20.63}
{"smiles": "CC(=O)Nc1nc(C(=O)NC(C)c2ccc(F)cc2)cs1", "note": "(stereo not given)", "Percent Effect": 33.73}
{"smiles": "Cc1cc(CN2C[C@H]3CCC[C@@]3(COCC(=O)N3CCCC3)C2)no1", "Percent Effect": -8.943}
{"smiles": "COc1ccnc(N2CCN(CC(=O)N3CCOCC3)CC2)n1", "Percent Effect": 3.835}
{"smiles": "CCOc1ccccc1CSCCn1nc2ccccn2c1=O", "Percent Effect": -0.2652}
{"smiles": "O=S(=O)(Nc1cnn(C2CCOCC2)c1)c1ccc(Br)cc1", "Percent Effect": 132.2}
{"smiles": "NCC1CN(Cc2cn(CCC(N)=O)c3ccccc23)CCO1", "note": "(stereo not given)", "Percent Effect": -15.16}
{"smiles": "Cc1ccc2cccc(S(=O)(=O)N(C)CC3CCN(C)CC3)c2n1", "Percent Effect": 117.6}
{"smiles": "CC(C)C1CN(c2ncccn2)CCC(=O)N1Cc1ccc(F)cc1", "note": "(stereo not given)", "Percent Effect": -1.405}
{"smiles": "CN(C)CCN1CCC(CNCc2c[nH]nc2C(C)(C)C)CC1", "Percent Effect": 106}
{"smiles": "Cc1cc(-c2ccc(=O)n(C3CCN(S(C)(=O)=O)CC3)n2)c(C)o1", "Percent Effect": 123.5}
{"smiles": "Cc1nnc(C2Cc3ccccc3CN2Cc2nc(C(C)C)no2)o1", "note": "(stereo not given)", "Percent Effect": 134.6}
{"smiles": "COCCO[C@H]1CCN(Cc2cccs2)[C@H]1Cc1cccnc1.O=C(O)C(F)(F)F.O=C(O)C(F)(F)F", "Percent Effect": -0.3476}
{"smiles": "Cn1cc(N2CCC(NC(=O)c3c(F)cccc3Cl)C2=O)cn1", "note": "(stereo not given)", "Percent Effect": -23.29}
{"smiles": "CN(Cc1cccnc1)C[C@H]1OC[C@@H]2CCN(c3ncccn3)C[C@@H]21", "Percent Effect": -26.32}
{"smiles": "CC(C)CCC(=O)Nc1ncn(CC(=O)N2CCCCCC2)n1", "Percent Effect": -19.43}
{"smiles": "CCn1cc(NC(=O)C2CCN(CC(=O)NCC(C)C)CC2)cn1", "Percent Effect": 118.6}
{"smiles": "N#Cc1cn(C2CC2)c(=O)n(Cc2noc(-c3cccs3)n2)c1=O", "Percent Effect": 11.53}
{"smiles": "Nc1nc2c(c(NC(=O)Nc3ccccc3)n1)CCCC2", "Percent Effect": -9.493}
{"smiles": "Cc1ncsc1COC(=O)c1cccc2c1OCCO2", "Percent Effect": 128}
{"smiles": "O=C(CCc1ccc(F)cc1)NCc1ccnc(NC2CC2)c1", "Percent Effect": -8.812}
{"smiles": "CC(CCn1cccn1)N1CCC(n2cc(C(C)(C)N)nn2)CC1", "note": "(stereo not given)", "Percent Effect": -1.676}
{"smiles": "Cc1ccsc1CN(C)C(=O)c1ccc(N2CCOCC2)c(F)c1", "Percent Effect": 8.665}
{"smiles": "CCn1ccnc1CN(C)C1CCCN(Cc2ccccc2F)C1", "note": "(stereo not given)", "Percent Effect": -12.96}
{"smiles": "CN(C)C(=O)CO[C@H]1CO[C@@]2(CCN(Cc3ccoc3)C2)C1", "Percent Effect": -7.87}
{"smiles": "COC(=O)CN(CC1CCOC1)C1CC1", "note": "(stereo not given)", "Percent Effect": -11.06}
{"smiles": "CS(=O)(=O)CC(=O)N1C[C@H]2CCC[C@@]2(COCc2ccncc2)C1.O=C(O)C(F)(F)F", "Percent Effect": 108.3}
{"smiles": "CSCCC(CO)NC(=O)c1sc(-c2ccccc2Cl)nc1C", "note": "(stereo not given)", "Percent Effect": 13.6}
{"smiles": "CC(=O)Nc1nc(CN2CCn3c(nnc3C(C)C)C2)cs1", "Percent Effect": 134.2}
{"smiles": "O=C(O)c1csc(S(=O)(=O)N2CCCc3cc(OC(F)F)ccc32)c1", "Percent Effect": -5.134}
{"smiles": "CC(NC(=O)CCn1cccn1)c1ccc2c(c1)OCCO2", "note": "(stereo not given)", "Percent Effect": 98}
{"smiles": "CNC1CCCN(Cc2noc(C3CC3)n2)C1.Cl", "note": "(stereo not given)", "Percent Effect": -6.036}
{"smiles": "N#Cc1ccc(Oc2cc(F)c(CN3CCCC3)c(F)c2)nc1", "Percent Effect": 28.32}
{"smiles": "COc1cccc(CN(C)C(=O)CN2CCN(c3nccn3C)CC2)c1", "Percent Effect": 6.217}
{"smiles": "Cc1oncc1C(=O)NCc1cc(=O)n2c(n1)CN(C)CCC2.O=C(O)C(F)(F)F", "Percent Effect": -6.613}
{"smiles": "Cc1nc2c(c(N3CCCOCC3)n1)CCN(C(=O)N1CCCC1)CC2", "Percent Effect": 0.8074}
{"smiles": "CC(C)(C)c1c[nH]c([C@@H]2COCCN2C2CCC2)n1", "Percent Effect": -8.065}
{"smiles": "CCn1c(C)nnc1CN(C)C1CCN(Cc2sc(C)nc2C)C1", "note": "(stereo not given)", "Percent Effect": 1.106}
{"smiles": "Cc1nc(-c2cc(C(=O)N3CCCN(C)CC3)c3ccccn23)cn1C.O=C(O)C(F)(F)F", "Percent Effect": -23.06}
{"smiles": "CCCN1CCN(C(=O)CCn2nc(C(F)(F)F)c(Br)c2C)CC1", "Percent Effect": 94.07}
{"smiles": "CSc1ccc(NCc2csc(CS(C)(=O)=O)n2)cc1F", "Percent Effect": 19.87}
{"smiles": "CCC1CN(C(=O)c2ccccc2N2CCOCC2)CCN1C(C)C", "note": "(stereo not given)", "Percent Effect": 8.112}
{"smiles": "O=C(c1ccncc1Cl)N1CCN(Cc2ccco2)C(CCO)C1", "note": "(stereo not given)", "Percent Effect": -0.1352}
